Among the data in PubChem BioAssay AID720697 (Broad Institute, 2013) are outcome and activity change, negative = cytotoxicity values, retold here.

Results with a measured potency or affinity are listed apart. Inconclusive results are not listed. Calls of active or inactive are those of the source.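 How the source made its calls: active means signal loss with fitted half-maximal concentration at or below twice the top valid tested dose in every test run; inconclusive means runs disagree, flat 30 to 70% signal loss, or poor fit; inactive means all runs flat, opposite direction, or potency beyond limit.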

A short description of this experiment: HEK293T cytotoxicity, dose response, cytotoxicity control for miR-122 modulator project, cell-based, inhibitor set, cherry-pick, set 2 (AID 720697).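 Further: 0% = median of neutral control wells and -100% = MG132 positive control wells.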 The note with it: HEK293T viability, CellTiter-Glo luminescence, 48 h; series mostly up to 26 µM. For orientation: Cellular ATP, detected with luciferase, serves as a proxy for viable cell number.
On to `O=C(NC[C@H]1[C@@H](c2ccccc2)[C@@H](CO)N1CC1CCCC1)c1ccncc1`, for which the result was inactive.
For `Cc1onc(-c2ccccc2)c1C(=O)NCc1ccccn1`, the result was inactive.
With `CO[C@@H]1CN(C)C(=O)c2ccc(NC(=O)c3nc4ccccc4s3)cc2OC[C@H](C)N(Cc2cccnc2)C[C@H]1C`, the call was inactive.
For the compound `C/C=C/c1ccc([C@@H]2[C@@H](CO)N(S(C)(=O)=O)[C@H]2CN(C)C(=O)CC)cc1`, the result was inactive.
The same measure, in the same setting: then `CNC(=O)C[C@@H]1CC[C@H]2[C@@H](COc3ccc(NC(=O)C(C)C)cc3C(=O)N2C)O1`, with “inactive”; and `COc1ccc(CN2CCN(Cc3cccn3-c3ncccn3)CC2CCO)c(C)c1C` (centres undefined), with “inactive”; and `COc1nnc(-c2ccc(N3CCOCC3)c(NC(=O)c3ccccc3)c2)c2ccccc12`, with “inactive”.
The same measure, in the same setting: then `CCN(C[C@@H]1N[C@@H](CO)[C@@H]1c1ccc(C2=CCCC2)cc1)C(=O)c1cccnc1`, with “inactive”.
On the same count and under the same terms, in the case of `COc1ccc(NS(=O)(=O)c2ccc(NC(=O)C(C)(C(F)(F)F)C(F)(F)F)cc2)nn1` it was “inactive”; in that of `O=C(CN1CCN(c2nc(-c3ccccc3)cs2)CC1)Nc1ccc2c(c1)OCO2`, “inactive”; in that of `COC(=O)C[C@H]1CC[C@H]2[C@@H](COc3ccc(NC(=O)Nc4c(C)noc4C)cc3C(=O)N2C)O1`, “inactive”.
Regarding `CN1C(=O)c2cc(NC(=O)c3ccc(C(F)(F)F)cc3)ccc2OC[C@@H]2O[C@H](CC(=O)NC3Cc4ccccc4C3)CC[C@H]21`, the call was inactive.
Same read-out and setting: then `Cc1ccccc1-c1ccc2c(c1)O[C@@H](CN(C)C(=O)Nc1ccc(F)cc1)[C@@H](C)CN([C@@H](C)CO)S2(=O)=O`, with “inactive”; and `CCCN(C[C@@H]1N[C@@H](CO)[C@H]1c1ccc(-c2cccnc2)cc1)C(C)=O`, with “inactive”.
In the case of `CN1C(=O)c2cc(NC(=O)Cc3ccccc3)ccc2OC[C@H]2O[C@H](CC(=O)O)CC[C@H]21`, the result was inactive.
Take `CN1C(=O)c2cc(NC(=O)Nc3ccccc3F)ccc2OC[C@@H]2O[C@@H](CC(=O)NCc3ccc(-c4ccccc4)cc3)CC[C@@H]21`: the call was inactive.
Still for that read-out and setting: then `C[C@@H]1CN([C@H](C)CO)S(=O)(=O)c2ccc(C3=CCCC3)cc2O[C@@H]1CN(C)C(=O)C1CCOCC1`, with “inactive”.
`CCC(=O)N1[C@H](CN(C(C)C)S(C)(=O)=O)[C@H](c2ccccc2)[C@@H]1CO`: the compound was classed as inactive.
With `CC(=O)N1[C@H](CO)[C@@H](c2ccccc2)[C@H]1CN(CC(C)C)C(=O)c1ccccn1`, the call was inactive.
On the same count and under the same terms, in the case of `CCCNC(=O)C[C@H]1CC[C@@H]2[C@H](COc3ccc(NC(=O)c4cccs4)cc3C(=O)N2C)O1` it was “inactive”.
On the same count and under the same terms, in the case of `COc1ccc(S(=O)(=O)N(C)C[C@@H]2Oc3cc(-c4cccc(F)c4)ccc3S(=O)(=O)N([C@@H](C)CO)C[C@H]2C)cc1` it was “inactive”; in that of `C[C@H](CO)N1C[C@H](C)[C@H](CN(C)C(=O)Nc2cccc3ccccc23)Oc2ncc(C#Cc3ccc(C(F)(F)F)cc3)cc2C1=O`, “inactive”; in that of `CC(=O)N(C[C@H]1N[C@H](CO)[C@@H]1c1ccc(-c2ccccc2)cc1)C(C)C`, “inactive”.
On the same count and under the same terms, in the case of `CN1C(=O)c2cc(NC(=O)c3cccs3)ccc2OC[C@@H]2O[C@@H](CC(=O)O)CC[C@@H]21` it was “inactive”; in that of `CCCCN(CCCC)C(=O)CN(C)S(=O)(=O)c1ccc2c(c1)n(C)c(=O)c(=O)n2C`, “inactive”; in that of `COCC(=O)N1[C@@H](CO)[C@@H]2c3ccccc3N(C(=O)c3cccnc3)C[C@@H]21`, “inactive”.
Consider `CC(=O)N1[C@H](CO)[C@@H](c2ccccc2)[C@H]1CN(C(=O)NC(C)C)C1CCCC1`, for which the call was inactive.
Regarding `CN1C(=O)c2cc(NC(=O)c3cccs3)ccc2OC[C@@H]2O[C@H](CC(=O)NCC(F)(F)F)CC[C@H]21`, the compound was called inactive.
Same read-out and setting: in the case of `CCNC(=O)Nc1ccc2c(c1)C(=O)N(C)[C@H]1CC[C@H](CC(=O)NCCOC)O[C@@H]1CO2` it was “inactive”; in that of `CC(=O)Nc1ccc2c(c1)C(=O)N(C)[C@H]1CC[C@H](CC(=O)Nc3ccccc3Cl)O[C@@H]1CO2`, “inactive”.
With `Cc1ccccc1-c1nc(CN2CCCC(C(=O)NCCCN3CCOCC3)C2)c(C)o1` (centres undefined), the compound was classed as inactive.
With `CCCC(=O)Nc1ccc2c(c1)C(=O)N(C)[C@@H]1CC[C@H](CC(=O)NCc3cccc(F)c3)O[C@H]1CO2`, the result was inactive.
Same read-out and setting: then `Cc1ccc(S(=O)(=O)NCCCNS(C)(=O)=O)cc1`, with “inactive”; and `COc1ccccc1-c1ccc2c(c1)O[C@@H](CN(C)S(=O)(=O)c1ccc(F)cc1)[C@@H](C)CN([C@@H](C)CO)S2(=O)=O`, with “inactive”.
Regarding `O=C(Nc1ncc(Cc2cccc(C(F)(F)F)c2)s1)c1ccc(-c2cccc([N+](=O)[O-])c2)o1`, the activity change, negative = cytotoxicity is -25.5% [at 6 µM] (inactive).
Regarding `C/C=C/c1ccc([C@H]2[C@@H](CO)N(Cc3ccccn3)[C@H]2CNC(C)=O)cc1`, the call was inactive.
The same measure, in the same setting: in the case of `CCS(=O)(=O)Nc1ccc2c(c1)C(=O)N(C)[C@@H]1CC[C@@H](CC(=O)NCCCN3CCOCC3)O[C@H]1CO2` it was “inactive”; in that of `COc1cccc(CNC(=O)C[C@@H]2CC[C@@H]3[C@H](COc4ccc(NC(C)=O)cc4C(=O)N3C)O2)c1`, “inactive”; in that of `COc1ccc2c(c1)C(C)=CC(C)(C)N2C(=O)CNCc1ccc2c(c1)OCO2`, “inactive”.
